# CRFR2-BP ag: agonists of CRF-BP/CRF-R2 complex, primary screen, cell-based, HEK293, calcium dye fluorescence, uHTS; CRF-binding protein / CRF receptor 2 complex (human); calcium dye fluorescence (FLIPR); percent of saturating CRF peptide response; activation, % at 13.2 µM; actives 0.46% (n = 350,000); AID 588473, 2011;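 active = activation of at least 50%, plus an integration ratio under a set limit after plate pattern correction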;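 also: plate controls were neutral control wells without compound for no effect and CRF at EC100 for full effect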
# RTF Ca sens act: cardiac RTF calcium sensitivity activators, primary screen, biochemical, IANBD-TnC fluorescence, EC20 calcium | activation, % at 7.2 µM | Troponin I, cardiac muscle (Homo sapiens) + Troponin T, cardiac muscle (Homo sapiens) + … | IANBD-labeled TnC RTF fluorescence at EC20 calcium; 0% EC20 calcium, 100% full calcium | actives 0.24% (n = 340,000);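 active = activation above the mean over all tested compounds plus 3 SD, cut at about 30% in these data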;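 also: rise in fluorescence read as greater calcium sensitivity of cardiac thin filaments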
# TPT1 inh: Candida albicans TPT1 enzyme inhibitors, primary screen, biochemical, fluorescence polarization; recombinant caTPT1, FP RNA substrate dephosphorylation; inhibition, % at 5 µM; actives 0.81% (n = 300,000); AID 1962, 2009;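 active = inhibition above the mean of all tested compounds plus 3 SD, set per screening campaign, cut at about 24% in these data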;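 also: plate controls were DMSO alone for no effect and ferristatin control at 100 nM for full effect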
# IDE cell activ: human IDE activators in live cells, primary screen, fluorescence polarization, HEK cells, FAbeta-B substrate. Insulin-degrading enzyme (Homo sapiens), P14735. FAbeta-B cleavage; 0% vehicle, 100% cell-free pure enzyme wells. activation, % at 5.96 µM. actives 0.073% (n = 340,000). AID 493087, 2011;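 active = activation above the mean of all tested compounds plus 3 SD, set per screening campaign, cut at about 17% in these data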
# Target sequence (P14735 whole entry, looked up): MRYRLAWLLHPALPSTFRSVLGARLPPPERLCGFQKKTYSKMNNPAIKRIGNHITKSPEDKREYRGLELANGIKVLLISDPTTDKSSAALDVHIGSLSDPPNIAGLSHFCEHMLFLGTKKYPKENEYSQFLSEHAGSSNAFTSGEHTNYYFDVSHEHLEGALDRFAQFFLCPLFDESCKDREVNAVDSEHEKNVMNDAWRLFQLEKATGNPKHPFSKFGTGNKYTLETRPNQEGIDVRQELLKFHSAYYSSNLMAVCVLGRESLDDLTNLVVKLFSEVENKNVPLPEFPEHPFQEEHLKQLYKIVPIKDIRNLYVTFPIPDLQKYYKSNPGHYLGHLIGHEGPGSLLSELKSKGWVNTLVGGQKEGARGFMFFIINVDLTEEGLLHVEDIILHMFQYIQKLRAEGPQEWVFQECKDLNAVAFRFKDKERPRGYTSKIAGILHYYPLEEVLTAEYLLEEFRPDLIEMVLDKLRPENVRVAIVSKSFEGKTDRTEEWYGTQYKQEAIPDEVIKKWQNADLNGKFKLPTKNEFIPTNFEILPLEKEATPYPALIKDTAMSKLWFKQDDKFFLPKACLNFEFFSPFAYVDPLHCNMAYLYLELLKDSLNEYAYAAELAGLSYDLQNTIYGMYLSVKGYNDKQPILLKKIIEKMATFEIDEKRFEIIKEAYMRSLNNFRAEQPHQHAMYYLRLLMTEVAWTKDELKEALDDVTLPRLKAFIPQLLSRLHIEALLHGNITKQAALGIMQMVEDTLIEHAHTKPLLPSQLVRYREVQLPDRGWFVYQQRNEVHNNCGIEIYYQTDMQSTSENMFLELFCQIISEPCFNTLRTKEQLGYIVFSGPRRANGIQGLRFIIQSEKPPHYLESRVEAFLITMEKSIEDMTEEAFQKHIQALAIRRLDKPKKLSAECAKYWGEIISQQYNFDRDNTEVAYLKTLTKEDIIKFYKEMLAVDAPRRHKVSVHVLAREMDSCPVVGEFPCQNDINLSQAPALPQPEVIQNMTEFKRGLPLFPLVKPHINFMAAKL
# IDE inh: human IDE inhibitors in live cells, primary screen, fluorescence polarization, HEK cells, FAbetaB substrate. Insulin-degrading enzyme (Homo sapiens), P14735. FAbetaB cleavage. inhibition, % at 5.59 µM. actives 0.41% (n = 320,000);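 active = percent inhibition above the average of all tested compounds plus 3 SD, set per screening campaign, cut at about 16% in these data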;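 also: IDE supplied by intact live HEK cells; FP after avidin binding of uncleaved biotin substrate so inhibition keeps polarization high; 0% = DMSO wells and 100% = 60 µM reference IDE inhibitor Ii1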
# Cardiac RTF inh: cardiac RTF calcium sensitivity inhibitors, primary screen, biochemical, IANBD-TnC fluorescence, EC70 calcium. Troponin I, cardiac muscle (Homo sapiens) + Troponin T, cardiac muscle (Homo sapiens) + …. IANBD-labeled cardiac RTF, Ca2+ fluorescence. inhibition, % at 7.15 µM. actives 0.12% (n = 340,000);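 active = inhibition above the mean inhibition of all tested compounds plus 3 SD, cut at about 17% in these data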;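 also: assay run at fixed EC70 calcium of 1.6 mM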
# IDE cell inh cf: human IDE inhibitors in live cells, confirmation, fluorescence polarization, HEK cells, FAbetaB substrate; shares compounds with IDE inh; FAbetaB cleavage; actives 51% (n = 1,200); inhibition, % at 5.59 µM;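 active = mean inhibition across triplicate wells above the cutoff set by the earlier primary insulin-degrading enzyme screen, cut at about 16% in these data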;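 also: 0% = DMSO wells and 100% = 60 µM reference IDE inhibitor Ii1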
# HEK293 tox: cytotoxicity in HEK cells, cytotoxicity control for IDE inhibitor project, cell-based, luminescence; actives 28% (n = 1,200); AID 449730, 2010; shares compounds with IDE inh; HEK293 cytotoxicity, ATP luminescence; inhibition, % at 5.59 µM; in the data active = inhibition above about 22%;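 also: 0% = vehicle wells and 100% = reference cytotoxic drug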
# IDE FP artifact: fluorescent or optically active artefacts, dose response, artefact control for IDE inhibitor project, biochemical, fluorescence polarization; FP counterscreen for fluorescent artifacts, IDE probe project; IC50, µM; 30 tested, under 10 active; shares compounds with IDE inh; call rule not given here
# Numbers without * were called inactive; . = no result given. Only some compounds are listed: those with a hit (about 1.5% of all), similar ones and a draw of the others.
SMILES,CRFR2-BP ag,RTF Ca sens act,TPT1 inh,IDE cell activ,IDE inh,Cardiac RTF inh,IDE cell inh cf,HEK293 tox,others
CCc1nnc(NC(=O)CCC(=O)NC2CCCCCC2)s1,2.5,-1.0,-3.2,3.4,0.8,-8.6,.,.,
CCOc1ccccc1NC(=O)CSc1nnc2ccc(-c3ccncc3)nn12,-0.7,-2.0,-2.0,-16.3,22.3*,-8.0,9.0,9.1,
Nc1ccc2nc3c(=O)n(CCc4ccccc4)c(=O)[nH]c3nc2c1,195.5*,.,-38.8,.,32.5*,.,63.2*,13.8,
COc1ccc(N=Cc2c(O)[nH]c3ccccc23)cc1,0.9,2.6,1.8,0.8,-1.9,-2.1,.,.,
Cc1ccc(N2CCN(C(=O)C3CCC(=O)N(Cc4ccc(Cl)cc4)C3)CC2)c(C)c1 (stereo not given),0.5,-6.0,.,4.9,.,3.0,.,.,
COC(=O)c1cc(NC(=O)c2cccc(C(F)(F)F)c2)c(=O)oc1C,-0.9,-1.4,5.4,-4.5,-2.9,-0.6,.,.,
O=C(C1CC1)N1CCN(c2ccnc3cc(Cl)ccc23)CC1,-1.4,5.0,-2.7,-31.2,21.6*,-6.3,16.4*,13.2,IDE FP artifact=>54.7
Cc1ccccc1NC(=O)COc1coc(CN2CCCc3ccccc32)cc1=O,0.1,2.1,-0.1,1.9,3.6,-3.1,.,.,
CCCCCCNC(=O)N[C@H](C(=O)NCCC[C@H]1CN2C(=NC[C@H]2C)N1CCC(c1ccccc1)c1ccccc1)C(C)O (stereo not given in full),.,-1.4,-2.4,-16.5,16.4*,-3.9,5.2,37.7*,
COc1ccc(NC(=O)CN(C)CC(=O)Nc2ccc3c(c2)CCC3)cc1,-1.5,5.0,-5.7,-2.0,2.7,2.4,.,.,
O=C(Nc1cc(C(F)(F)F)ccc1Cl)c1ccncc1,-0.8,2.9,-1.5,0.3,6.2,-5.8,.,.,
Cc1c(Cl)cccc1NC(=O)N1CCCC1,0.1,-2.8,-1.4,3.4,1.0,-16.9,.,.,
Cc1ccc(C(=O)N2CCN(c3ncnc4c(C)csc34)CC2)cc1,5.0,0.1,-2.8,-4.5,18.6*,-1.8,7.2,17.3,
COc1ccc(C(=O)N/C(=C/c2cccs2)C(=O)NN)cc1OC,-0.7,4.8,-3.8,-22.4,21.8*,-12.3,-2.0,11.3,
Cc1ccccc1N(CC(=O)Nc1ccccc1C(=O)O)S(C)(=O)=O,4.0,6.9,1.7,-34.4,23.2*,-9.9,14.1,5.7,
Cn1c(=O)c(C(=O)CN2CCCc3ccccc32)c(N)n(Cc2ccccc2)c1=O,1.8,10.7,24.0,0.2,30.5*,-6.7,16.6*,21.7,IDE FP artifact=>54.7
CC1=C(C#N)C(=O)N(C2CCS(=O)(=O)C2)C(=O)/C1=C\c1ccc(C)o1 (stereo not given),.,.,6.5,.,8.2,.,.,.,
COc1ccc(CN2C(=O)/C(=C/c3ccncc3)SC2=S)cc1,-2.1,-4.7,2.8,-4.9,3.5,2.8,.,.,
C=CCOc1ccc(/C=C/C(=O)N2CCCN(S(=O)(=O)c3c(C)noc3C)CC2)cc1,-1.5,-4.7,.,2.3,.,-12.4,.,.,
S=c1nccc(-c2cccs2)[nH]1,1.0,-2.9,-6.6,-16.3,19.7*,10.7,4.2,11.5,
Cc1ccc(-c2nc(C(=O)Nc3cccc(C(F)(F)F)c3)cs2)cc1,.,.,.,.,.,.,.,.,IDE FP artifact=>54.7
CCCCn1cnc2c(SCc3ccc(Br)cc3)nc(N)nc21,-2.0,-7.1,.,2.9,.,-3.7,.,.,
CCOc1ccccc1N(CC(=O)NC1CCCCC1)S(=O)(=O)c1ccc(C)cc1,4.8,1.4,-6.8,1.8,12.9,-7.8,.,.,
O=C(c1cc(F)c(F)cc1Cl)N1CCCc2ccccc21,-2.6,1.9,0.5,-2.0,-0.8,-8.8,.,.,
CC(=O)c1cccc(NC(=O)C(C)OC(=O)/C=C/c2cccs2)c1 (stereo not given),-2.1,1.7,.,-0.4,.,-4.7,.,.,
SMILES,CRFR2-BP ag,RTF Ca sens act,TPT1 inh,IDE cell activ,IDE inh,Cardiac RTF inh,IDE cell inh cf,HEK293 tox,others
OCc1cc(-c2ccccn2)no1,0.7,8.0,-2.8,-1.1,2.6,-5.8,.,.,
CCCN1C(=O)/C(=C/c2c(N3CCNC(=O)C3CC(=O)OCC)nc3c(C)cccn3c2=O)SC1=S (stereo not given),190.9*,129.9*,137.2*,-129.5,64.9*,-301.7,28.9*,32.4*,
Cc1[nH]n(-c2ccccc2)c(=S)c1C=Nc1ccc([N+](=O)[O-])cc1,-1.4,5.0,-1.0,-32.5,19.9*,5.8,3.4,17.7,
CCOc1ccc(NC(=O)CN(C)C(=O)c2ccc3nc(CC)c(CC)nc3c2)cc1OCC,-0.9,-6.7,3.8,0.9,-0.8,-4.2,.,.,
Cc1cccc(N2CCN(C(=O)c3ccc4c(c3)c(C)c(C)n4C)CC2C)c1 (stereo not given),0.7,13.2,-1.2,-5.7,9.8,-7.6,.,.,
CCC1(c2ccc(F)cc2)NC(=O)N(CC(=O)NC2CCCCCC2)C1=O (stereo not given),-2.8,0.5,.,1.6,0.0,-8.0,.,.,
COC(=O)c1ccccc1NC(=S)NC(=O)COc1ccccc1,-3.7,-2.1,-4.7,0.8,-8.5,-4.0,.,.,
Cc1ccccc1/C=C/c1cc[n+](C)cc1,1.1,3.9,-1.8,0.5,1.1,-12.0,.,.,
Cc1cccc(C)c1NC(=O)CCCCCC1NC(=O)NC1C (stereo not given),-1.3,-2.6,-0.5,-42.5,22.3*,3.7,1.4,7.2,
CN(C)S(=O)(=O)c1ccc2c(c1)C(=O)c1cc(S(=O)(=O)N(C)C)ccc1CC2,0.4,0.1,.,0.6,3.6,-6.7,.,.,
O=C(c1cccn2c(=O)c3ccccc3nc12)N1CCN(Cc2ccc3c(c2)OCO3)CC1,-1.4,-5.5,-0.6,-26.4,11.7,-5.6,.,.,
CC1CCCN(C(=O)C2CCCN(S(=O)(=O)c3cccc4nsnc34)C2)C1 (stereo not given),-3.0,0.9,-0.9,1.5,0.3,2.2,.,.,
